Inconclusive results are not listed. Activity calls are given as the source filed them. How the source made its calls: active means hit-call score of the fitted dose curve at least 0.9, where 1 is the maximum; inconclusive means response in the unintended direction; inactive means score below 0.9.
What follows are compounds tested against rat CYP2D1, Cyp2d1 (gene 266684) (UniProt P10633) (assay: NVS_ADME_rCYP2D1: NovaScreen (NVS) CYP450-related Enzyme Activity (ADME) Assay for rat CYP2D1 (AID 2283122)).
rat CYP2D1, Cyp2d1 (gene 266684), sequence (P10633 whole entry, looked up): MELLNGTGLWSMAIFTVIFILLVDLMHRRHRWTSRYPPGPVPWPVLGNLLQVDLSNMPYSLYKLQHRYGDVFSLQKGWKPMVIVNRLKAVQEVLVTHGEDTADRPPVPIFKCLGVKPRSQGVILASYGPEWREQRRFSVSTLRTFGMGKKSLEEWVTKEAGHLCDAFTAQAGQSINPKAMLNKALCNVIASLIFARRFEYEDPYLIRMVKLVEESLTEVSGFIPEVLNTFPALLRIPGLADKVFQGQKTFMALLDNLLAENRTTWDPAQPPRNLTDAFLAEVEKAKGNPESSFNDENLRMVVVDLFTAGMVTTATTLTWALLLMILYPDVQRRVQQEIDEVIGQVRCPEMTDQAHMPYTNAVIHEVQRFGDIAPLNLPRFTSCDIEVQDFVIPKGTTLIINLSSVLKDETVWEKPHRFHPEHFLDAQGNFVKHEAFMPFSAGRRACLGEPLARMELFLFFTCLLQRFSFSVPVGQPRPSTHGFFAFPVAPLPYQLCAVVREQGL
Method: NVS_ADME_rCYP2D1 is a biochemical, single-readout assay that uses extracted gene-proteins in a cell-free assay. Measurements were taken 0.75 hour after chemical dosing in a 96-well plate.NVS_ADME_rCYP2D1 is one of one assay component(s) measured or calculated from the NVS_ADME_rCYP2D1 assay. It is designed to make measurements of enzyme activity, a form of enzyme reporter, as detected with fluorescence intensity signals by Fluorescence technology.Data from the assay component NVS_ADME_rCYP2D1 was analyzed into 1 assay endpoint. This assay endpoint, NVS_ADME_rCYP2D1, was analyzed in the positive analysis fitting direction relative to Acetonitrile as the negative control and baseline of activity. Using a type of enzyme reporter, loss-of-signal activity can be used to understand changes in the enzymatic activity as they relate to the gene Cyp2d1. Furthermore, this assay endpoint can be referred to as a primary readout, because this assay has produced multiple assay endpoints where this one serves a enzymatic activity function. To generalize the intended target to other relatable targets, this assay endpoint is annotated to the cyp intended target family, where the subfamily is xenobiotic metabolism.
Binding assays used specific radioligands (tritiated, iodinated) with non-radioactive competitive displacement ligands in agonist or antagonist protocols (as indicated) and various reference compounds and inhibitors to titrate specific binding to receptors and transporters. Most enzyme assays (CYPs, kinases, phosphatases, proteases, HDACs) used recombinant protein and specific substrates (fluorescence mostly, some colorimetric and radioactive) and inhibitors, followed by a biochemical separation of substrate and product. All assays for the biochemical HTS were initially run in duplicate at a single concentration (10 uM for CYP450 assays and 25 uM for all others). Assay-chemical combinations meeting a pre-defined threshold (e.g., 30% inhibition and other criteria defined below) were then run in singleton concentration-response format with maximum concentration of 20 uM for CYPs and 50 uM for all others. Each assay was run with positive and negative controls, and concurrent controls on every plate. The follow-up (secondary) screen tested active chemical-pairs in concentration series, as well as a few additional assays not tested in the primary screen, some selected negative inactives, and several cases re-run in the concentration series for confirmatory purposes.

How did the outcome turn out when `COC(=O)N(OC)c1ccccc1COc1ccn(-c2ccc(Cl)cc2)n1` was run?
The outcome was “inactive”.

Which AC50 does the source give for `CCOP(=S)(OCC)SCn1c(=O)oc2cc(Cl)ccc21` here?
The AC50 was 7.17 µM (active).

How did the AC50 turn out when `OC(c1ccc(Cl)cc1)(c1cncnc1)c1ccccc1Cl` (stereo not given) was run?
The AC50 was 7.23 µM (active).

With `Cc1ccc(-c2c(Cl)nc(C#N)n2S(=O)(=O)N(C)C)cc1` as the compound, how does the AC50 read?
Its AC50 is 13 µM (active).

Which AC50 does the source give for `CC1COC(Cn2cncn2)(c2ccc(Oc3ccc(Cl)cc3)cc2Cl)O1` (stereo not given) here?
Its AC50 is 0.685 µM (active).

Which AC50 does the source give for `CCCC1COC(Cn2cncn2)(c2ccc(Cl)cc2Cl)O1` (stereo not given) here?
The AC50 was 6.88 µM (active).

For `CO/C=C(/C(=O)OC)c1ccccc1Oc1cc(Oc2ccccc2C#N)ncn1`, which AC50 is on record?
The AC50 was 5.45 µM (active).

With `CCOC(=O)C(Cl)Cc1cc(-n2nc(C)n(C(F)F)c2=O)c(F)cc1Cl` (stereo not given) as the compound, how does the outcome read?
Its outcome is “inactive”.

How did the AC50 turn out when `O=C(Nc1ccccc1)Nc1ccnc(Cl)c1` was run?
The AC50 was 10 µM (active).

`C=CCC1=C(C)[C@@H](OC(=O)[C@@H]2[C@@H](C=C(C)C)C2(C)C)CC1=O` was tested. Which AC50 did it give?
The AC50 was 1.05 µM (active).

Source: PubChem BioAssay (EPA / NIEHS)
